SMILES strings stand for the structures. Several values for one entry are separate records, joined by “and”; a condition that tells them apart may be missing. Identical values can stand only once.

For the first assay, the target named is Serine/threonine-protein kinase MARK2 (Homo sapiens) (UniProt Q7KZI7). The conditions noted are these: at 0.1 µM.
Serine/threonine-protein kinase MARK2 (Homo sapiens), sequence (Q7KZI7 whole entry): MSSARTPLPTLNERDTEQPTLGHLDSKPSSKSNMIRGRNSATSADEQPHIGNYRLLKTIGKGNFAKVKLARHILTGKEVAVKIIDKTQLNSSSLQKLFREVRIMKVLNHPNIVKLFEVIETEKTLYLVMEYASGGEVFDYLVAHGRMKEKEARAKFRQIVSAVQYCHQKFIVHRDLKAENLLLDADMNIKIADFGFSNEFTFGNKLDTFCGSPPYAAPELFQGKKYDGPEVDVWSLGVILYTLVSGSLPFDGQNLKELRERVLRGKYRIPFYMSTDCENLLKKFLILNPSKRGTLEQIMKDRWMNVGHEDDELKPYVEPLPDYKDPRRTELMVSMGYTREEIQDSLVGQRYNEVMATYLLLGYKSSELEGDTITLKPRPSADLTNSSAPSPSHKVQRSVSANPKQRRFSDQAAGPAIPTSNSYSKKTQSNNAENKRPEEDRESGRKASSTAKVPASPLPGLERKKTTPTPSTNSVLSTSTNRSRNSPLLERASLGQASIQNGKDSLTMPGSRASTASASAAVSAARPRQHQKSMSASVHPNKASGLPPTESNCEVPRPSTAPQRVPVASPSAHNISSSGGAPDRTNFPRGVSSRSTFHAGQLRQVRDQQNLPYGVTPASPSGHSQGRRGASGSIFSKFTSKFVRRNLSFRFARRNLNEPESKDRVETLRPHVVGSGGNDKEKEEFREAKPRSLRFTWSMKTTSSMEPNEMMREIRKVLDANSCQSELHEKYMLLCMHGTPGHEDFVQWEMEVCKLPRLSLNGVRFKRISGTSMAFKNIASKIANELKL
In general, inhibition refers to the change of the read-out against control, counted positive when it falls. Regarding `FC(F)(F)CNc1nccc(-c2cnn3ncccc23)n1`, the inhibition worked out at 0.47%.
Turning to `CCOc1ccc2c(-c3ccnc(Nc4cc(OC)cc(C(F)(F)F)c4)n3)cnn2n1`, the inhibition came to 0.85%.
In the case of `CCS(=O)(=O)c1ccc(OC)c(Nc2ncc(-c3cccc(C(C)=O)c3)o2)c1`, the inhibition is -1.1%.
The same measure, in the same setting: the result for `CS(=O)(=O)CCNCc1ccoc1-c1ccc2ncnc(Nc3ccc(OCc4ccccc4)cc3)c2c1` reads -1.43%; that for `NS(=O)(=O)c1cccc(N/C=C2\C(=O)Nc3ccccc32)c1`, 2.99%.
Take `CCn1c(-c2nonc2N)nc2cncc(C(=O)NCCNC)c21`: the inhibition is -0.85%.
Still for that read-out and setting: the result for `CS(=O)(=O)CCNCc1ccc(-c2ccc3ncnc(Nc4ccc(OCc5cccc(C(F)(F)F)c5)cc4)c3c2)o1` reads 0.72%.
With `COc1cc(N2CCN(C(C)C)CC2)ccc1Nc1nc(Nc2cccc(F)c2C(=O)O)c2cc[nH]c2n1`, the inhibition is 1.11%.
On the same count and under the same terms, the result for `O=C(O[C@H]1CN[C@H](C#Cc2cc3ncnc(Nc4ccc5c(cnn5Cc5ccccc5)c4)c3s2)C1)N1CCOCC1` reads -1.65%; that for `CS(=O)(=O)Nc1ccc(-c2cc(-c3ccccc3)cc(C(N)=O)c2N)cc1`, -0.25%; that for `CCS(=O)(=O)c1ccc(OC)c(Nc2ncc(-c3cccc(F)c3)o2)c1`, 2.49%.
For the compound `O=C1Nc2ccccc2/C1=C1\CCc2cc(O)ccc21`, the inhibition was determined as 5.04%.
As for `Cc1ccc(-c2cc3c(NC(=O)C4CC4)ncnc3o2)cc1`, the inhibition is 1.3%.
Same read-out and setting: the result for `CS(=O)(=O)Nc1ccc(-c2ccc3c(NC(=O)C4CC4)n[nH]c3c2)cc1` reads -0.79%; that for `Cn1c(-c2nonc2N)nc2cnccc21`, 0.44%.
In the case of `COc1cccc(-n2ncc3c(N/N=C/c4ccc(C(=O)NCCN(C)C)cc4)ncnc32)c1`, the inhibition was 1.55%.
On to `O=C(Nc1n[nH]c2nnc(-c3cccnc3)cc12)C1CC1`, for which the inhibition came out at 0.83%.
`COC(=O)Nc1nc2ccc(Oc3ccc(NC(=O)Nc4cc(C(F)(F)F)ccc4F)cc3)cc2s1`: the inhibition is -8.34%.
`NC(=O)c1ccc2c(-c3ccnc(NCCCO)n3)c(-c3ccc(F)cc3)nn2c1`: the inhibition came out at 1.93%.
The same measure, in the same setting: the result for `NS(=O)(=O)c1ccc(N/N=C2\C(=O)Nc3ccc(C(=O)NCc4ccncc4)cc32)cc1` reads 0.88%; that for `CNC(=O)c1ncccc1Nc1nc(Nc2cc3c(cc2OC)CCCN3C(=O)CN(C)C)nc2[nH]ccc12`, 2.14%; that for `COc1ccccc1-c1cc(/C=C2\C(=O)Nc3ncc(Br)cc32)cc(Br)c1O`, -0.96%.
For the compound `CN(C)CCNC(=O)Nc1ccc(N(C)c2ccnc(Nc3ccc(CS(C)(=O)=O)cc3)n2)cc1`, the inhibition is 2.5%.
In the case of `CS(=O)(=O)CCNCc1ccc(-c2ccc3ncnc(Nc4ccc(OCc5ccccc5)cc4)c3c2)o1`, the inhibition is -0.24%.
As for `COC(=O)Nc1nc2cc(Oc3ccc(NC(=O)Nc4ccccc4)cc3)ccc2[nH]1`, the inhibition was found to be 0.31%.
Same read-out and setting: the result for `O=C(O[C@H]1CN[C@H](C#Cc2cc3ncnc(Nc4ccc(OCc5cccc(F)c5)c(Cl)c4)c3s2)C1)N1CCOCC1` reads 6.4%; that for `CCCNc1cccc(-n2ncc3c(N/N=C/c4ccncc4)ncnc32)c1`, 0.04%.
Take `CC1=C(C(=O)Nc2ccc3[nH]nc(C)c3c2)C(c2ccc(C(F)(F)F)cc2)CC(=O)N1` (configuration not stated): the inhibition is 0.75%.
On to `CN1CCC(C(=O)Nc2n[nH]c3nc(-c4ccc(O)cc4)c(Br)cc23)CC1`, for which the inhibition was 1.43% and -2.51%.
In the case of `Cc1cc(O)cc(C)c1/C=C/c1cncc(C(=O)OC(C)(C)C)c1`, the inhibition stood at 0.13%.
As to `CN1CCN(Cc2ccc(-c3cc4ncnc(Nc5ccc(OCc6cccc(F)c6)c(Cl)c5)c4s3)o2)CC1`, the inhibition was 0.8% and 0.26%.

For the next assay the target is unchanged. The conditions noted are these: at 1 µM.
Regarding `FC(F)(F)CNc1nccc(-c2cnn3ncccc23)n1`, the inhibition was 2.13%.
Turning to `CCOc1ccc2c(-c3ccnc(Nc4cc(OC)cc(C(F)(F)F)c4)n3)cnn2n1`, the inhibition was 1.23%.
In the case of `CCS(=O)(=O)c1ccc(OC)c(Nc2ncc(-c3cccc(C(C)=O)c3)o2)c1`, the inhibition is -4.12%.
Consider `CS(=O)(=O)CCNCc1ccoc1-c1ccc2ncnc(Nc3ccc(OCc4ccccc4)cc3)c2c1`, for which the inhibition was -2.18%.
As to `NS(=O)(=O)c1cccc(N/C=C2\C(=O)Nc3ccccc32)c1`, the inhibition is 12.6%.
Regarding `CCn1c(-c2nonc2N)nc2cncc(C(=O)NCCNC)c21`, the inhibition is 14%.
Turning to `CS(=O)(=O)CCNCc1ccc(-c2ccc3ncnc(Nc4ccc(OCc5cccc(C(F)(F)F)c5)cc4)c3c2)o1`, the inhibition is 5.07%.
Consider `COc1cc(N2CCN(C(C)C)CC2)ccc1Nc1nc(Nc2cccc(F)c2C(=O)O)c2cc[nH]c2n1`, for which the inhibition is 3.36%.
Still for that read-out and setting: the result for `O=C(O[C@H]1CN[C@H](C#Cc2cc3ncnc(Nc4ccc5c(cnn5Cc5ccccc5)c4)c3s2)C1)N1CCOCC1` reads 1.58%; that for `CS(=O)(=O)Nc1ccc(-c2cc(-c3ccccc3)cc(C(N)=O)c2N)cc1`, 4.64%.
Consider `CCS(=O)(=O)c1ccc(OC)c(Nc2ncc(-c3cccc(F)c3)o2)c1`, for which the inhibition is 2.64%.
For `O=C1Nc2ccccc2/C1=C1\CCc2cc(O)ccc21`, the inhibition turned out to be 24%.
The same measure, in the same setting: the result for `Cc1ccc(-c2cc3c(NC(=O)C4CC4)ncnc3o2)cc1` reads 3.45%.
In the case of `CS(=O)(=O)Nc1ccc(-c2ccc3c(NC(=O)C4CC4)n[nH]c3c2)cc1`, the inhibition turned out to be 0.66%.
On to `Cn1c(-c2nonc2N)nc2cnccc21`, for which the inhibition came out at 4.69%.
Same read-out and setting: the result for `COc1cccc(-n2ncc3c(N/N=C/c4ccc(C(=O)NCCN(C)C)cc4)ncnc32)c1` reads 11.9%.
`O=C(Nc1n[nH]c2nnc(-c3cccnc3)cc12)C1CC1`: the inhibition is 1.5%.
Take `COC(=O)Nc1nc2ccc(Oc3ccc(NC(=O)Nc4cc(C(F)(F)F)ccc4F)cc3)cc2s1`: the inhibition is -0.26%.
Still for that read-out and setting: the result for `NC(=O)c1ccc2c(-c3ccnc(NCCCO)n3)c(-c3ccc(F)cc3)nn2c1` reads 1.98%.
As for `NS(=O)(=O)c1ccc(N/N=C2\C(=O)Nc3ccc(C(=O)NCc4ccncc4)cc32)cc1`, the inhibition stood at 21.3%.
In the case of `CNC(=O)c1ncccc1Nc1nc(Nc2cc3c(cc2OC)CCCN3C(=O)CN(C)C)nc2[nH]ccc12`, the inhibition worked out at 4.82%.
Regarding `COc1ccccc1-c1cc(/C=C2\C(=O)Nc3ncc(Br)cc32)cc(Br)c1O`, the inhibition amounted to 2.22%.
Regarding `CN(C)CCNC(=O)Nc1ccc(N(C)c2ccnc(Nc3ccc(CS(C)(=O)=O)cc3)n2)cc1`, the inhibition came to 7.11%.
On to `CS(=O)(=O)CCNCc1ccc(-c2ccc3ncnc(Nc4ccc(OCc5ccccc5)cc4)c3c2)o1`, for which the inhibition stood at 1.67%.
For `COC(=O)Nc1nc2cc(Oc3ccc(NC(=O)Nc4ccccc4)cc3)ccc2[nH]1`, the inhibition was -0.9%.
As to `O=C(O[C@H]1CN[C@H](C#Cc2cc3ncnc(Nc4ccc(OCc5cccc(F)c5)c(Cl)c4)c3s2)C1)N1CCOCC1`, the inhibition was -1.51%.
Turning to `CCCNc1cccc(-n2ncc3c(N/N=C/c4ccncc4)ncnc32)c1`, the inhibition amounted to 4.97%.
In the case of `CC1=C(C(=O)Nc2ccc3[nH]nc(C)c3c2)C(c2ccc(C(F)(F)F)cc2)CC(=O)N1` (configuration not stated), the inhibition was 4.76%.
In the case of `CN1CCC(C(=O)Nc2n[nH]c3nc(-c4ccc(O)cc4)c(Br)cc23)CC1`, the inhibition was 2.87% and -0.48%.
As for `Cc1cc(O)cc(C)c1/C=C/c1cncc(C(=O)OC(C)(C)C)c1`, the inhibition amounted to 1.18%.
`CN1CCN(Cc2ccc(-c3cc4ncnc(Nc5ccc(OCc6cccc(F)c6)c(Cl)c5)c4s3)o2)CC1`: the inhibition was 2.8% and -1.69%.

The values are drawn from ChEMBL document CHEMBL1961873, “Compounds: GSK PKIS; Assays: Nanosyn kinase panel” (2012).
